# Test results: the supplement of paper PMC8728848
# This excerpt belongs to a sample that is enriched for the strongest signals.
# B1: GroEL (Clostridium difficile), Q18CT5 (protein)
# chain: MAKEIKFSEETRRALEAGVNKLADTVKVTLGPKGRNVILDKKFGSPLITNDGVTIAKEIELEDRFENMGAQLVKEVATKTNDVAGDGTTTATVLAQAIIREGLKNVTAGANPILLRKGIQKAVTVAVEELKNQSRIVETQEAISQVASISAGDEEVGKLIAEAMEIVGKDGVITVEESQTMNTELDAVEGMQFDRGFVSAYMVTDVDKMEAVLNDPYILITDKKISNIQELLPVLEQIVQQGKKLLIIAEDVEGEALSTLVVNKLRGTFDVVAVKAPGFGDRRKEMLQDIAILTGAQVISEELGYDLKEADLSMLGRASSVKVTKESTTIVDGSGDKKAIEDRVTQIKHQVEQTTSDFDREKLMERLAKLAGGVAVVKVGAATEVELKERKLRIEDALNATRAAVEEGIVAGGGTAFVSVIPAIGTLIESLEGEVKLGAQIVKKALEEPLRQIAINAGLEGAVIVQNVVNSEAETGFDALNEKYVNMIEAGIVDPTKVSRSALQNAASIASTFLTTEAAVADLPEKEDAGMPGMGGGMPGMM
# Legend:
# Assay in all cases: glycan array binding signal (z-score within array); higher = stronger binding
# Conditions in all cases: glycan notation: IUPAC condensed, linker removed
# [1] = biological target: Fuc(a1-2)Gal(b1-3)GalNAc(a1-3)[Fuc(a1-2)]Gal(b1-4)GlcNAc
# Method in brief: (§1)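 Negative Z-scores can be read as non-binding. The Z-score is calculated within each array and then averaged across arrays of one protein sequence at different concentrations or buffers and across linkers. Arrays, 3228 in all, were curated from the Consortium for Functional Glycomics database and kept only where the protein sequence was available.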
# [2] = biological target: Fuc(a1-2)Gal(b1-3)GlcNAc(b1-2)Man(a1-3)[Fuc(a1-2)Gal(b1-3)GlcNAc(b1-2)Man(a1-6)]Man(b1-4)GlcNAc(b1-4)GlcNAc
# Method in brief: as §1
# [3] = biological target: Fuc(a1-2)Gal(b1-4)GlcNAc(b1-2)Man(a1-3)[Fuc(a1-2)Gal(b1-4)GlcNAc(b1-2)Man(a1-6)]Man(b1-4)GlcNAc(b1-4)GlcNAc
# Method in brief: as §1
# [4] = biological target: Fuc(a1-2)Gal(b1-4)GlcNAc(b1-3)Gal(b1-4)GlcNAc(b1-3)Gal(b1-4)GlcNAc
# Method in brief: as §1
# [5] = biological target: Fuc(a1-2)Gal6S(b1-3)GlcNAc6S
# Method in brief: as §1
# [6] = biological target: Gal(a1-3)Gal(b1-4)[Fuc(a1-3)]GlcNAc(b1-2)Man(a1-3)[Gal(a1-3)Gal(b1-4)[Fuc(a1-3)]GlcNAc(b1-2)Man(a1-6)]Man(b1-4)GlcNAc(b1-4)GlcNAc
# Method in brief: as §1
# [7] = biological target: Gal(a1-4)Gal(b1-4)Glc
# Method in brief: as §1
# [8] = biological target: Gal(a1-4)Gal(b1-4)GlcNAc(b1-2)Man(a1-3)[Gal(a1-4)Gal(b1-4)GlcNAc(b1-2)Man(a1-6)]Man(b1-4)GlcNAc(b1-4)GlcNAc
# Method in brief: as §1
# [9] = biological target: Gal(b1-3)Gal(b1-4)GlcNAc
# Method in brief: as §1
# [10] = biological target: Gal(b1-3)GalNAc(a1-3)[Fuc(a1-2)]Gal(b1-4)Glc
# Method in brief: as §1
# [11] = biological target: Gal(b1-4)Glc6S
# Method in brief: as §1
# [12] = biological target: Gal(b1-4)GlcNAc(b1-2)Man(a1-3)[Gal(b1-4)GlcNAc(b1-2)Man(a1-6)]Man(b1-4)GlcNAc(b1-4)GlcNAc
# Method in brief: as §1
# [13] = biological target: Gal(b1-4)GlcNAc(b1-2)[Gal(b1-4)GlcNAc(b1-4)]Man(a1-3)[Gal(b1-4)GlcNAc(b1-2)Man(a1-6)]Man(b1-4)GlcNAc(b1-4)GlcNAc
# Method in brief: as §1
# [14] = biological target: Gal(b1-4)GlcNAc(b1-2)[Gal(b1-4)GlcNAc(b1-6)]Man(a1-6)[GlcNAc(b1-4)][Gal(b1-4)GlcNAc(b1-2)[Gal(b1-4)GlcNAc(b1-4)]Man(a1-3)]Man(b1-4)GlcNAc(b1-4)[Fuc(a1-6)]GlcNAc
# Method in brief: as §1
# [15] = biological target: Gal(b1-4)GlcNAc(b1-3)Gal(b1-4)GlcNAc(b1-3)Gal(b1-4)GlcNAc(b1-2)Man(a1-3)[Gal(b1-4)GlcNAc(b1-3)Gal(b1-4)GlcNAc(b1-3)Gal(b1-4)GlcNAc(b1-2)Man(a1-6)]Man(b1-4)GlcNAc(b1-4)[Fuc(a1-6)]GlcNAc
# Method in brief: as §1
# [16] = biological target: Gal(b1-4)GlcNAc(b1-3)Gal(b1-4)GlcNAc(b1-3)Gal(b1-4)GlcNAc(b1-2)[Gal(b1-4)GlcNAc(b1-3)Gal(b1-4)GlcNAc(b1-3)Gal(b1-4)GlcNAc(b1-6)]Man(a1-6)[Gal(b1-4)GlcNAc(b1-3)Gal(b1-4)GlcNAc(b1-3)Gal(b1-4)GlcNAc(b1-2)Man(a1-3)]Man(b1-4)GlcNAc(b1-4)[Fuc(a1-6)]GlcNAc
# Method in brief: as §1
# [17] = biological target: Gal(b1-4)GlcNAc(b1-3)Gal(b1-4)GlcNAc(b1-3)Gal(b1-4)GlcNAc(b1-3)Gal(b1-4)GlcNAc(b1-3)Gal(b1-4)GlcNAc(b1-2)[Gal(b1-4)GlcNAc(b1-3)Gal(b1-4)GlcNAc(b1-3)Gal(b1-4)GlcNAc(b1-3)Gal(b1-4)GlcNAc(b1-3)Gal(b1-4)GlcNAc(b1-6)]Man(a1-6)[Gal(b1-4)GlcNAc(b1-3)Gal(b1-4)GlcNAc(b1-3)Gal(b1-4)GlcNAc(b1-3)Gal(b1-4)GlcNAc(b1-3)Gal(b1-4)GlcNAc(b1-2)Man(a1-3)]Man(b1-4)GlcNAc(b1-4)[Fuc(a1-6)]GlcNAc
# Method in brief: as §1
# [18] = biological target: Gal(b1-4)GlcNAc(b1-3)Gal(b1-4)GlcNAc(b1-6)[Gal(b1-3)]GalNAc
# Method in brief: as §1
# [19] = biological target: Gal(b1-4)GlcNAc(b1-3)Gal(b1-4)[Fuc(a1-3)]GlcNAc(b1-3)Gal(b1-4)[Fuc(a1-3)]GlcNAc
# Method in brief: as §1
# [20] = biological target: Gal(b1-4)GlcNAc(b1-3)GalNAc
# Method in brief: as §1
# [21] = biological target: Gal3S(b1-3)GalNAc
# Method in brief: as §1
# [22] = biological target: Gal3S(b1-3)[Fuc(a1-4)]GlcNAc
# Method in brief: as §1
# [23] = biological target: Gal3S(b1-4)[Fuc(a1-3)]Glc6S
# Method in brief: as §1
# [24] = biological target: Gal3S4S(b1-4)GlcNAc
# Method in brief: as §1
# [25] = biological target: Glc(b1-6)Glc
# Method in brief: as §1
# [26] = biological target: GlcNAc(a1-4)Gal(b1-4)GlcNAc(b1-3)Gal(b1-4)Glc
# Method in brief: as §1
# [27] = biological target: GlcNAc(b1-3)Gal
# Method in brief: as §1
# [28] = biological target: GlcNAc(b1-3)[GlcNAc(b1-4)][GlcNAc(b1-6)]GlcNAc
# Method in brief: as §1
# [29] = biological target: Man(a1-3)[Man(a1-6)]Man(a1-6)[Man(a1-3)]Man(b1-4)GlcNAc(b1-4)GlcNAc
# Method in brief: as §1
# [30] = biological target: Neu5Ac(a2-3)Gal(b1-3)GlcNAc(b1-2)Man
# Method in brief: as §1
# [31] = biological target: Neu5Ac(a2-3)Gal(b1-3)GlcNAc(b1-3)Gal(b1-3)GlcNAc
# Method in brief: as §1
# [32] = biological target: Neu5Ac(a2-3)Gal(b1-3)GlcNAc(b1-3)GalNAc
# Method in brief: as §1
# [33] = biological target: Neu5Ac(a2-3)Gal(b1-3)GlcNAc(b1-4)Gal(b1-4)Glc
# Method in brief: as §1
# [34] = biological target: Neu5Ac(a2-3)Gal(b1-4)Glc
# Method in brief: as §1
# [35] = biological target: Neu5Ac(a2-3)Gal(b1-4)GlcNAc(b1-2)Man
# Method in brief: as §1
# [36] = biological target: Neu5Ac(a2-3)Gal(b1-4)GlcNAc(b1-6)GalNAc
# Method in brief: as §1
# [37] = biological target: Neu5Ac(a2-6)Gal(b1-4)Glc
# Method in brief: as §1
# [38] = biological target: Neu5Ac(a2-6)Gal(b1-4)GlcNAc(b1-2)Man(a1-6)Man(b1-4)GlcNAc(b1-4)GlcNAc
# Method in brief: as §1
# [39] = biological target: Neu5Ac(a2-6)Gal(b1-4)GlcNAc(b1-2)Man(a1-6)[GlcNAc(b1-2)Man(a1-3)]Man(b1-4)GlcNAc(b1-4)GlcNAc
# Method in brief: as §1
# [40] = biological target: Neu5Ac(a2-6)Gal(b1-4)GlcNAc(b1-3)[Neu5Ac(a2-6)Gal(b1-4)GlcNAc(b1-6)]GalNAc
# Method in brief: as §1
# [41] = biological target: Neu5Ac(a2-8)Neu5Ac(a2-8)Neu5Ac(a2-3)[GalNAc(b1-4)]Gal(b1-4)Glc
# Method in brief: as §1
# [42] = biological target: Neu5Gc(a2-3)Gal(b1-4)[Fuc(a1-3)]GlcNAc
# Method in brief: as §1
# [43] = biological target: Neu5Gc(a2-6)Gal(b1-4)GlcNAc
# Method in brief: as §1
# [44] = biological target: Neu5Gc(a2-8)Neu5Gc(a2-3)Gal(b1-4)GlcNAc
# Method in brief: as §1
binder,measurement,setting,value
B1,glycan array binding signal (z-score),[1],-0.541
same,glycan array binding signal (z-score),[2],3.73
same,glycan array binding signal (z-score),[3],2.28
same,glycan array binding signal (z-score),[4],0.143
same,glycan array binding signal (z-score),[5],-0.399
same,glycan array binding signal (z-score),[6],-0.924
same,glycan array binding signal (z-score),[7],2.58
same,glycan array binding signal (z-score),[8],0.083
same,glycan array binding signal (z-score),[9],-0.843
same,glycan array binding signal (z-score),[10],3.31
same,glycan array binding signal (z-score),[11],0.425
same,glycan array binding signal (z-score),[12],0.454
same,glycan array binding signal (z-score),[13],2.79
same,glycan array binding signal (z-score),[14],-1
same,glycan array binding signal (z-score),[15],0.085
same,glycan array binding signal (z-score),[16],3.44
same,glycan array binding signal (z-score),[17],1.02
same,glycan array binding signal (z-score),[18],2.77
same,glycan array binding signal (z-score),[19],-1.13
same,glycan array binding signal (z-score),[20],-0.517
same,glycan array binding signal (z-score),[21],2.59
same,glycan array binding signal (z-score),[22],-0.243
same,glycan array binding signal (z-score),[23],3.51
same,glycan array binding signal (z-score),[24],-0.674
same,glycan array binding signal (z-score),[25],3.22
same,glycan array binding signal (z-score),[26],0.659
same,glycan array binding signal (z-score),[27],0.995
same,glycan array binding signal (z-score),[28],-0.786
same,glycan array binding signal (z-score),[29],3.99
same,glycan array binding signal (z-score),[30],-0.056
same,glycan array binding signal (z-score),[31],-0.917
same,glycan array binding signal (z-score),[32],0.139
same,glycan array binding signal (z-score),[33],2.65
same,glycan array binding signal (z-score),[34],0.753
same,glycan array binding signal (z-score),[35],0.243
same,glycan array binding signal (z-score),[36],-0.601
same,glycan array binding signal (z-score),[37],0.455
same,glycan array binding signal (z-score),[38],-0.426
same,glycan array binding signal (z-score),[39],-0.085
same,glycan array binding signal (z-score),[40],-1.37
same,glycan array binding signal (z-score),[41],-0.254
same,glycan array binding signal (z-score),[42],-0.437
same,glycan array binding signal (z-score),[43],1.41
same,glycan array binding signal (z-score),[44],-0.482
